Results from PMC7862700, “An all-to-all approach to the identification of sequence-specific readers for epigenetic DNA modifications on cytosine”.

Legend:
Experiment in all cases: DAPPL (digital affinity profiling via proximity ligation, sequencing); 10 mM Tris-HCl pH 7.5, 50 mM NaCl, 1 mM DTT, 4% glycerol, room temperature, 30 min; GST-TFs on glutathione beads, 16-mer random dsDNA library, 0.1% formaldehyde crosslink after washing; high values mean tight binding
[1] = biological target: T1, FEV (Homo sapiens, UniProt Q99581 1-238); conditions: protein: recombinant; tags: N-terminal GST; dsDNA, one strand shown
T1 sequence: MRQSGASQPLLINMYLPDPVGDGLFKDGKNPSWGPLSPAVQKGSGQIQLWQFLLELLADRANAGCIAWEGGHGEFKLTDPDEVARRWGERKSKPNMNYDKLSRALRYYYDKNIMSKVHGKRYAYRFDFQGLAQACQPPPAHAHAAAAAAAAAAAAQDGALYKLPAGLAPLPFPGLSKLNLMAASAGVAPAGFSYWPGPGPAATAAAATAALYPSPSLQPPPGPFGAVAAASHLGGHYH
Procedure, shortened: (§1)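 Beads coated with glutathione captured GST-fused human transcription factors that had been expressed in yeast, and the factors were then given DNA barcodes and pooled with a tag-only sample. The pools were incubated with 200 nmole of a random double-stranded 16-mer DNA library in Tris/NaCl/DTT/glycerol buffer for 30 min at room temperature, washed, crosslinked with 0.1% formaldehyde and proximity-ligated with BsaI/T4 ligase at 37 °C for 1 h. PCR amplification and Illumina NextSeq500 sequencing came last. Binding signal is each hexamer's read frequency for a factor divided by its frequency for the tag-only sample.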

[2] = biological target: ETV5 (Homo sapiens, UniProt P41161 1-510); conditions: protein: recombinant; tags: N-terminal GST; dsDNA, one strand shown
Chain of ETV5 (P41161 whole entry): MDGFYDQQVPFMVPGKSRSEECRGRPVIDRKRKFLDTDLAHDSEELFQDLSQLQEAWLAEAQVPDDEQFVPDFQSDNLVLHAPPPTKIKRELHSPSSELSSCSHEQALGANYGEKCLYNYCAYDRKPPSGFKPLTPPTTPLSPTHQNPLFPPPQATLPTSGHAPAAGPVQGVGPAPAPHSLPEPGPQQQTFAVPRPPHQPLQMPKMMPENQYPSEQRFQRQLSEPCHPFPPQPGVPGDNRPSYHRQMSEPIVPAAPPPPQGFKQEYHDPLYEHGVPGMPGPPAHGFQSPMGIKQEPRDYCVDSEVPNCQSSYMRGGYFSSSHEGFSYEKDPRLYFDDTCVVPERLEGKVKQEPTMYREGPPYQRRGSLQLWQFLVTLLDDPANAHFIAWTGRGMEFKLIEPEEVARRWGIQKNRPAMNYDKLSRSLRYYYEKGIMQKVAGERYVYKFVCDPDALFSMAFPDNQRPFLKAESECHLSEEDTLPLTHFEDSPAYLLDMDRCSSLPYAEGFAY
Procedure, shortened: as §1

[3] = biological target: HSF1 (Homo sapiens, UniProt Q00613 1-529); conditions: protein: recombinant; tags: N-terminal GST; chain copies: 3; dsDNA, one strand shown
Chain of HSF1 (Q00613 whole entry): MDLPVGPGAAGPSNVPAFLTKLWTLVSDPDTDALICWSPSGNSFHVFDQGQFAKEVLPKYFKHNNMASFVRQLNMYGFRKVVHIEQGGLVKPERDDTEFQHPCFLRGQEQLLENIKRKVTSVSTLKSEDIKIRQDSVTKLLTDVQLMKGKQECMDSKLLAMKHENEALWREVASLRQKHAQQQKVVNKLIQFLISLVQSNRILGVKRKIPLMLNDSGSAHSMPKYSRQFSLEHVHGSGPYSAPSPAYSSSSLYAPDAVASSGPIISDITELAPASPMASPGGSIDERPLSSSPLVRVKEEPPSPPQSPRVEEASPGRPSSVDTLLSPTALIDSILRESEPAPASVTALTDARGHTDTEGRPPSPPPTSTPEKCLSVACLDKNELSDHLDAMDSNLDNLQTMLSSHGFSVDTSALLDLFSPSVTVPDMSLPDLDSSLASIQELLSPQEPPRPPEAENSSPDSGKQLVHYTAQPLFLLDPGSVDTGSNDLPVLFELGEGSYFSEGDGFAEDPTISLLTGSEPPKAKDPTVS
Procedure, shortened: as §1

[4] = biological target: T2, SPIC (Homo sapiens, UniProt Q8N5J4 1-248); conditions: protein: recombinant; tags: N-terminal GST; dsDNA, one strand shown
T2 sequence: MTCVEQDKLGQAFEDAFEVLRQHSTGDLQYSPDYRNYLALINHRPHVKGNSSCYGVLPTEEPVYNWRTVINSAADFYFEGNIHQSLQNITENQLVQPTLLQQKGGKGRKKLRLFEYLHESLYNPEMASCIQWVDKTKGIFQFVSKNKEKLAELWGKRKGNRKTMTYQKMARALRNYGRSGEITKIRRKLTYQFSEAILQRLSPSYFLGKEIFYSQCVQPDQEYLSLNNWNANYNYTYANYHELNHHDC
Procedure, shortened: as §1

[5] = biological target: ELF4 (Homo sapiens, UniProt Q99607 1-663); conditions: protein: recombinant; tags: N-terminal GST; dsDNA, one strand shown
Chain of ELF4 (Q99607 whole entry): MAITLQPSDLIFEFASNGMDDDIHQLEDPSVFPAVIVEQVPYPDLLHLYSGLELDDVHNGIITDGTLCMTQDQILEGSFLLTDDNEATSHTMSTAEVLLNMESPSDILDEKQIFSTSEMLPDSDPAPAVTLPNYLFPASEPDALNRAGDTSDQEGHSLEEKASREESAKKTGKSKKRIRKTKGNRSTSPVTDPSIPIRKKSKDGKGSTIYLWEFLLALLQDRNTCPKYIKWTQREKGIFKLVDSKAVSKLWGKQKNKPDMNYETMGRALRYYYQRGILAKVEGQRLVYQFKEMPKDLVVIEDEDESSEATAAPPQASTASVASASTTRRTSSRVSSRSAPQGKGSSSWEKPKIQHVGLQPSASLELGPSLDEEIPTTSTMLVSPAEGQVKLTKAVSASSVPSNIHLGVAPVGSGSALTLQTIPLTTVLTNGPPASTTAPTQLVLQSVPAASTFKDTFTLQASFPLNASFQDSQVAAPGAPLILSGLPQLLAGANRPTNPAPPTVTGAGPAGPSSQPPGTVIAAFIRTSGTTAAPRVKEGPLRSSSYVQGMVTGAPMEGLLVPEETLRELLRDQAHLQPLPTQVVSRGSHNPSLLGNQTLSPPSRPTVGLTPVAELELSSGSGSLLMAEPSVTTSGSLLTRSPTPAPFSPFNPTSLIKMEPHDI
Procedure, shortened: as §1

[6] = biological target: T3, ELK4 (Homo sapiens, UniProt P28324-2 1-405); conditions: protein: recombinant; tags: N-terminal GST; dsDNA, one strand shown
T3 sequence: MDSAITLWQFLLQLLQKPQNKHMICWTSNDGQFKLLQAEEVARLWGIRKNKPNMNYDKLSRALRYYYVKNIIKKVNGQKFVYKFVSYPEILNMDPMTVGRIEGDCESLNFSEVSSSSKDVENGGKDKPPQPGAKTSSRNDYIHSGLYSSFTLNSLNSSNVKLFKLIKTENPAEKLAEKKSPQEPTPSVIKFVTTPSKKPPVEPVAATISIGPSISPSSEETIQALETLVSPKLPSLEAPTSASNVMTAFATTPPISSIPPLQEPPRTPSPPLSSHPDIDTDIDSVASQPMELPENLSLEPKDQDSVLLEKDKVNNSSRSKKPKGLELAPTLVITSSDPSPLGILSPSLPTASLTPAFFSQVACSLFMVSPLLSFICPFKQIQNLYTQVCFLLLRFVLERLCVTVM
Procedure, shortened: as §1

[7] = biological target: T4, ETV2 (Homo sapiens, UniProt O00321 1-342); conditions: protein: recombinant; tags: N-terminal GST; dsDNA, one strand shown
T4 sequence: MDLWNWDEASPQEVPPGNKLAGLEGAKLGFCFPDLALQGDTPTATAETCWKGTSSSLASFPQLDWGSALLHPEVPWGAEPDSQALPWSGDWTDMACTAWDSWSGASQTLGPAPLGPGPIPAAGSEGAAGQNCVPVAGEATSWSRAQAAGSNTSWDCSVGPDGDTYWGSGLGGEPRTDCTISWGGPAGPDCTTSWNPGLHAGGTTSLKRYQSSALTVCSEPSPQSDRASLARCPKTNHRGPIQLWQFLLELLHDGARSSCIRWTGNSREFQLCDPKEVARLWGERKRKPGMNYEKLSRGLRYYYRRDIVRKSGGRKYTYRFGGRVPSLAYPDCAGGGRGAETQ
Procedure, shortened: as §1

[8] = biological target: T5, ELF3 (Homo sapiens, UniProt P78545 1-371); conditions: protein: recombinant; tags: N-terminal GST; dsDNA, one strand shown
T5 sequence: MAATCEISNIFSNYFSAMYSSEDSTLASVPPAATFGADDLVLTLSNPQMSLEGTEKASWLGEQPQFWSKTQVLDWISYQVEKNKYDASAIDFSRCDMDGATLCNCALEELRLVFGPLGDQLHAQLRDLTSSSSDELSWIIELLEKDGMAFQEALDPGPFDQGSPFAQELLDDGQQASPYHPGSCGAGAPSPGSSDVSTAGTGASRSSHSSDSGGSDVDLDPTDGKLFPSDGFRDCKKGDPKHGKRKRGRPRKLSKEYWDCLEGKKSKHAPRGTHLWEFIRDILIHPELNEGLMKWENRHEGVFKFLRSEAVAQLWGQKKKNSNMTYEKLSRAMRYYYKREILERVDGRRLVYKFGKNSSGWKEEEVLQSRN
Procedure, shortened: as §1

[9] = biological target: CRX (Homo sapiens, UniProt O43186 1-299); conditions: protein: recombinant; tags: N-terminal GST; dsDNA, one strand shown
Chain of CRX (O43186 whole entry): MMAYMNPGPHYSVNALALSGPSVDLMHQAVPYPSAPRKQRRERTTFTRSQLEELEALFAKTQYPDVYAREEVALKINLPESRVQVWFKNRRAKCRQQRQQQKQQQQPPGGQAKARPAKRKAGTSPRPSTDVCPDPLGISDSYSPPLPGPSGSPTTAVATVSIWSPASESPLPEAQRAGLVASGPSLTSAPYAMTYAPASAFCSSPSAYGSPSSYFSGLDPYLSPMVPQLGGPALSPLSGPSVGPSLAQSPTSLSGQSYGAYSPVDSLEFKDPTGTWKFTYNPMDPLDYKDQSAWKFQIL
Procedure, shortened: as §1

[10] = biological target: ETV1 (Homo sapiens, UniProt P50549 1-477); conditions: protein: recombinant; tags: N-terminal GST; dsDNA, one strand shown
Chain of ETV1 (P50549 whole entry): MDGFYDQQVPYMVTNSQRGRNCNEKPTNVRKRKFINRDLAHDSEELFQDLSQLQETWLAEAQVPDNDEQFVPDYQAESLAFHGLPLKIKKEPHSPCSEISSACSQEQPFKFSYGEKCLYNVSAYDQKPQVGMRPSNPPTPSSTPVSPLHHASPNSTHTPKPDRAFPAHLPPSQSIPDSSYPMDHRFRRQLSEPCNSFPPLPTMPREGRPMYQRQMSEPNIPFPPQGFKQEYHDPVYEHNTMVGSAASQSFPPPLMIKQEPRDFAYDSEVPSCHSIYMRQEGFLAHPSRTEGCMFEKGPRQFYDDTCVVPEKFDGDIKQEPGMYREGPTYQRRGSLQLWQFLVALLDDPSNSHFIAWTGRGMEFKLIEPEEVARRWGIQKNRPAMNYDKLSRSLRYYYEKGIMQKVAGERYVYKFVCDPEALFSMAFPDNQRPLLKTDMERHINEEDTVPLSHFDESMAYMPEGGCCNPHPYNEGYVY
Procedure, shortened: as §1

CCCTTA
binding signal [1]: 1.24 fold enrichment (6-mer frequency, TF over GST control) | binding signal [2]: 1.28 fold enrichment (6-mer frequency, TF over GST control) | binding signal [3]: 1.28 fold enrichment (6-mer frequency, TF over GST control) | binding signal [4]: 1.31 fold enrichment (6-mer frequency, TF over GST control) | binding signal [5]: 1.39 fold enrichment (6-mer frequency, TF over GST control) | binding signal [6]: 1.21 fold enrichment (6-mer frequency, TF over GST control) | binding signal [7]: 1.41 fold enrichment (6-mer frequency, TF over GST control) | binding signal [8]: 1.29 fold enrichment (6-mer frequency, TF over GST control) | binding signal [9]: 1.59 fold enrichment (6-mer frequency, TF over GST control) | binding signal [10]: 1.21 fold enrichment (6-mer frequency, TF over GST control)
